Data: PubChem BioAssay (NCATS)
Inconclusive results are not listed. Activity calls are given as the source filed them. The call rests on the fitted dose curve; in most records, active means well fitted inhibition curve with a large enough effect; inconclusive means small, poorly fitted or top-dose-only effect; inactive means flat fitted curve, though single readings scatter.

Legend:
[1] = target: Ubiquitin carboxyl-terminal hydrolase 1 (Homo sapiens) (UniProt O94782); assay: Inhibitors of USP1/UAF1: Pilot qHTS (AID 504865);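 further: rhodamine fluorescence freed from ubiquitin-rhodamine substrate followed over time; top concentration of the series differs between compounds; on the % scale 0 is the no-effect control and ±100 the full control effect; nearly all actives have a fitted effect of over 35% in size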
Procedure, shortened: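 Deubiquitinase activity followed as kinetic rhodamine fluorescence release from 150 nM Ub-Rho. 1 nM USP1/UAF1 with compound, after 15 min room-temperature preincubation, in HEPES pH 7.8 buffer containing TCEP, EDTA, BSA and Tween-20.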

[2] = target: Luciferin 4-monooxygenase (Photinus pyralis) (UniProt P08659); assay: Biochemical firefly luciferase enzyme assay for NPC (AID 624030);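 further: purified P. pyralis luciferase at 10 nM with luciferin and ATP substrate; 0% = DMSO and -100% = full luciferase inhibition by PTC124 control; nearly all actives have a fitted effect of over 70% in size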
Procedure, shortened: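 Purified P. pyralis luciferase at 10 nM in 50 mM Tris Acetate (final), luminescence read within 5 minutes of enzyme addition to compounds. Activity normalised to PTC124 versus DMSO; concentration-response curves classed by r2, magnitude and activity.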

[3] = qHTS profiling for inhibitors of Plasmodium falciparum proliferation (AID 504749);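 further: 0% = DMSO vehicle and full inhibition = artemisinin control; nearly all actives have a fitted effect of over 60% in size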; settings: P. falciparum in erythrocytes, SYBR Green DNA, 72 h, at 28.7 µM (top of the series)
Procedure, shortened: (§1)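 Readout was DNA-dye fluorescence from lysed cultures, ex 485/em 535 nm. Parasitized red cells had grown 72 h with compound; data scaled between 0.29 uM artemisinin and DMSO wells and corrected using vehicle-only plates.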

[4] = system: 3D7; assay: as above; settings: P. falciparum in erythrocytes, SYBR Green DNA, 72 h; series mostly up to 28.7 µM
Procedure, shortened: as §1

[5] = system: 7G8; assay: as above; settings: P. falciparum in erythrocytes, SYBR Green DNA, 72 h; series mostly up to 28.7 µM
Procedure, shortened: as §1

[6] = system: AA1029; assay: as above; settings: P. falciparum in erythrocytes, SYBR Green DNA, 72 h; series mostly up to 28.7 µM
Procedure, shortened: as §1

[7] = system: AS120; assay: as above; settings: P. falciparum in erythrocytes, SYBR Green DNA, 72 h; series mostly up to 28.7 µM
Procedure, shortened: as §1

[8] = system: ATS189; assay: as above; settings: P. falciparum in erythrocytes, SYBR Green DNA, 72 h; series mostly up to 28.7 µM
Procedure, shortened: as §1

[9] = system: ATS95; assay: as above; settings: P. falciparum in erythrocytes, SYBR Green DNA, 72 h; series mostly up to 28.7 µM
Procedure, shortened: as §1

[10] = system: C2A; assay: as above; settings: P. falciparum in erythrocytes, SYBR Green DNA, 72 h; series mostly up to 28.7 µM
Procedure, shortened: as §1

[11] = system: CP185; assay: as above; settings: P. falciparum in erythrocytes, SYBR Green DNA, 72 h; series mostly up to 28.7 µM
Procedure, shortened: as §1

[12] = system: CP191; assay: as above; settings: P. falciparum in erythrocytes, SYBR Green DNA, 72 h; series mostly up to 28.7 µM
Procedure, shortened: as §1

[13] = system: CP192; assay: as above; settings: P. falciparum in erythrocytes, SYBR Green DNA, 72 h; series mostly up to 28.7 µM
Procedure, shortened: as §1

[14] = system: CP194; assay: as above; settings: P. falciparum in erythrocytes, SYBR Green DNA, 72 h; series mostly up to 28.7 µM
Procedure, shortened: as §1

[15] = system: CP201; assay: as above; settings: P. falciparum in erythrocytes, SYBR Green DNA, 72 h; series mostly up to 28.7 µM
Procedure, shortened: as §1

[16] = system: CP203; assay: as above; settings: P. falciparum in erythrocytes, SYBR Green DNA, 72 h; series mostly up to 28.7 µM
Procedure, shortened: as §1

[17] = system: CP211; assay: as above; settings: P. falciparum in erythrocytes, SYBR Green DNA, 72 h; series mostly up to 28.7 µM
Procedure, shortened: as §1

[18] = system: CP215; assay: as above; settings: P. falciparum in erythrocytes, SYBR Green DNA, 72 h; series mostly up to 28.7 µM
Procedure, shortened: as §1

[19] = system: CP217; assay: as above; settings: P. falciparum in erythrocytes, SYBR Green DNA, 72 h; series mostly up to 28.7 µM
Procedure, shortened: as §1

[20] = system: CP237; assay: as above; settings: P. falciparum in erythrocytes, SYBR Green DNA, 72 h; series mostly up to 28.7 µM
Procedure, shortened: as §1

[21] = system: CP238; assay: as above; settings: P. falciparum in erythrocytes, SYBR Green DNA, 72 h; series mostly up to 28.7 µM
Procedure, shortened: as §1

[22] = system: CP247; assay: as above; settings: P. falciparum in erythrocytes, SYBR Green DNA, 72 h; series mostly up to 28.7 µM
Procedure, shortened: as §1

[23] = system: CP250; assay: as above; settings: P. falciparum in erythrocytes, SYBR Green DNA, 72 h; series mostly up to 28.7 µM
Procedure, shortened: as §1

[24] = system: CP252; assay: as above; settings: P. falciparum in erythrocytes, SYBR Green DNA, 72 h; series mostly up to 28.7 µM
Procedure, shortened: as §1

[25] = system: CP256; assay: as above; settings: P. falciparum in erythrocytes, SYBR Green DNA, 72 h; series mostly up to 28.7 µM
Procedure, shortened: as §1

[26] = system: CP260; assay: as above; settings: P. falciparum in erythrocytes, SYBR Green DNA, 72 h; series mostly up to 28.7 µM
Procedure, shortened: as §1

[27] = system: CP262; assay: as above; settings: P. falciparum in erythrocytes, SYBR Green DNA, 72 h; series mostly up to 28.7 µM
Procedure, shortened: as §1

[28] = system: CP265; assay: as above; settings: P. falciparum in erythrocytes, SYBR Green DNA, 72 h; series mostly up to 28.7 µM
Procedure, shortened: as §1

[29] = system: CP266; assay: as above; settings: P. falciparum in erythrocytes, SYBR Green DNA, 72 h; series mostly up to 28.7 µM
Procedure, shortened: as §1

[30] = system: CP268; assay: as above; settings: P. falciparum in erythrocytes, SYBR Green DNA, 72 h; series mostly up to 28.7 µM
Procedure, shortened: as §1

[31] = system: CP269; assay: as above; settings: P. falciparum in erythrocytes, SYBR Green DNA, 72 h; series mostly up to 28.7 µM
Procedure, shortened: as §1

[32] = system: CP286; assay: as above; settings: P. falciparum in erythrocytes, SYBR Green DNA, 72 h; series mostly up to 28.7 µM
Procedure, shortened: as §1

[33] = system: CP291; assay: as above; settings: P. falciparum in erythrocytes, SYBR Green DNA, 72 h; series mostly up to 28.7 µM
Procedure, shortened: as §1

[34] = system: CP297; assay: as above; settings: P. falciparum in erythrocytes, SYBR Green DNA, 72 h; series mostly up to 28.7 µM
Procedure, shortened: as §1

[35] = system: CP305; assay: as above; settings: P. falciparum in erythrocytes, SYBR Green DNA, 72 h; series mostly up to 28.7 µM
Procedure, shortened: as §1

[36] = system: CP315; assay: as above; settings: P. falciparum in erythrocytes, SYBR Green DNA, 72 h; series mostly up to 28.7 µM
Procedure, shortened: as §1

[37] = system: CP325; assay: as above; settings: P. falciparum in erythrocytes, SYBR Green DNA, 72 h; series mostly up to 28.7 µM
Procedure, shortened: as §1

[38] = system: CP329; assay: as above; settings: P. falciparum in erythrocytes, SYBR Green DNA, 72 h; series mostly up to 28.7 µM
Procedure, shortened: as §1

[39] = system: CP335; assay: as above; settings: P. falciparum in erythrocytes, SYBR Green DNA, 72 h; series mostly up to 28.7 µM
Procedure, shortened: as §1

[40] = system: DFO2036; assay: as above; settings: P. falciparum in erythrocytes, SYBR Green DNA, 72 h; series mostly up to 28.7 µM
Procedure, shortened: as §1

[41] = system: DIV14; assay: as above; settings: P. falciparum in erythrocytes, SYBR Green DNA, 72 h; series mostly up to 28.7 µM
Procedure, shortened: as §1

[42] = system: DIV17; assay: as above; settings: P. falciparum in erythrocytes, SYBR Green DNA, 72 h; series mostly up to 28.7 µM
Procedure, shortened: as §1

[43] = system: DIV30; assay: as above; settings: P. falciparum in erythrocytes, SYBR Green DNA, 72 h; series mostly up to 28.7 µM
Procedure, shortened: as §1

[44] = system: Dd2; assay: as above; settings: P. falciparum in erythrocytes, SYBR Green DNA, 72 h; series mostly up to 28.7 µM
Procedure, shortened: as §1

[45] = system: ECU; assay: as above; settings: P. falciparum in erythrocytes, SYBR Green DNA, 72 h; series mostly up to 28.7 µM
Procedure, shortened: as §1

[46] = system: FAB9; assay: as above; settings: P. falciparum in erythrocytes, SYBR Green DNA, 72 h; series mostly up to 28.7 µM
Procedure, shortened: as §1

[47] = system: GB4; assay: as above; settings: P. falciparum in erythrocytes, SYBR Green DNA, 72 h; series mostly up to 28.7 µM
Procedure, shortened: as §1

[48] = system: HB3; assay: as above; settings: P. falciparum in erythrocytes, SYBR Green DNA, 72 h; series mostly up to 28.7 µM
Procedure, shortened: as §1

[49] = system: ICS; assay: as above; settings: P. falciparum in erythrocytes, SYBR Green DNA, 72 h; series mostly up to 28.7 µM
Procedure, shortened: as §1

[50] = system: JCK; assay: as above; settings: P. falciparum in erythrocytes, SYBR Green DNA, 72 h; series mostly up to 28.7 µM
Procedure, shortened: as §1

[51] = system: N140; assay: as above; settings: P. falciparum in erythrocytes, SYBR Green DNA, 72 h; series mostly up to 28.7 µM
Procedure, shortened: as §1

[52] = system: P93_24; assay: as above; settings: P. falciparum in erythrocytes, SYBR Green DNA, 72 h; series mostly up to 28.7 µM
Procedure, shortened: as §1

[53] = system: P94_40; assay: as above; settings: P. falciparum in erythrocytes, SYBR Green DNA, 72 h; series mostly up to 28.7 µM
Procedure, shortened: as §1

[54] = system: PAD; assay: as above; settings: P. falciparum in erythrocytes, SYBR Green DNA, 72 h; series mostly up to 28.7 µM
Procedure, shortened: as §1

[55] = system: PC15; assay: as above; settings: P. falciparum in erythrocytes, SYBR Green DNA, 72 h; series mostly up to 28.7 µM
Procedure, shortened: as §1

[56] = system: PC26; assay: as above; settings: P. falciparum in erythrocytes, SYBR Green DNA, 72 h; series mostly up to 28.7 µM
Procedure, shortened: as §1

[57] = system: PC49; assay: as above; settings: P. falciparum in erythrocytes, SYBR Green DNA, 72 h; series mostly up to 28.7 µM
Procedure, shortened: as §1

[58] = system: SC27B; assay: as above; settings: P. falciparum in erythrocytes, SYBR Green DNA, 72 h; series mostly up to 28.7 µM
Procedure, shortened: as §1

[59] = system: TAB109; assay: as above; settings: P. falciparum in erythrocytes, SYBR Green DNA, 72 h; series mostly up to 28.7 µM
Procedure, shortened: as §1

[60] = system: TAB113; assay: as above; settings: P. falciparum in erythrocytes, SYBR Green DNA, 72 h; series mostly up to 28.7 µM
Procedure, shortened: as §1

[61] = system: TAB165; assay: as above; settings: P. falciparum in erythrocytes, SYBR Green DNA, 72 h; series mostly up to 28.7 µM
Procedure, shortened: as §1

[62] = system: W2; assay: as above; settings: P. falciparum in erythrocytes, SYBR Green DNA, 72 h; series mostly up to 28.7 µM
Procedure, shortened: as §1

Sequence of Luciferin 4-monooxygenase (Photinus pyralis) (P08659 whole entry, looked up): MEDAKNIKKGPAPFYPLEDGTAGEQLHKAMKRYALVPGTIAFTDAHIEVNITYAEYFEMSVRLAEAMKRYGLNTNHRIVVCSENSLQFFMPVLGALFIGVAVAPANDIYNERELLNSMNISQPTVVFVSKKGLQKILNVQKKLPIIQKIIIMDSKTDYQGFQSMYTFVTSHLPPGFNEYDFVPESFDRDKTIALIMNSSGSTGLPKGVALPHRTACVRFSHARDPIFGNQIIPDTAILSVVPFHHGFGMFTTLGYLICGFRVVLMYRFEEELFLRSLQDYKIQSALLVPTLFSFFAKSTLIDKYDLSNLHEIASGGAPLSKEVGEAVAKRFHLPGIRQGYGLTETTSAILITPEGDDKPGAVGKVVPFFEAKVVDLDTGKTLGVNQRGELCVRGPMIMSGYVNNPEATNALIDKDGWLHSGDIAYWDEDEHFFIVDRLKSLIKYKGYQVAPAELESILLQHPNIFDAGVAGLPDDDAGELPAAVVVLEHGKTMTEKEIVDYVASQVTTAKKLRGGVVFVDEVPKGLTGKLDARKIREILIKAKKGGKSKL
Sequence of Ubiquitin carboxyl-terminal hydrolase 1 (Homo sapiens) (O94782 whole entry, looked up): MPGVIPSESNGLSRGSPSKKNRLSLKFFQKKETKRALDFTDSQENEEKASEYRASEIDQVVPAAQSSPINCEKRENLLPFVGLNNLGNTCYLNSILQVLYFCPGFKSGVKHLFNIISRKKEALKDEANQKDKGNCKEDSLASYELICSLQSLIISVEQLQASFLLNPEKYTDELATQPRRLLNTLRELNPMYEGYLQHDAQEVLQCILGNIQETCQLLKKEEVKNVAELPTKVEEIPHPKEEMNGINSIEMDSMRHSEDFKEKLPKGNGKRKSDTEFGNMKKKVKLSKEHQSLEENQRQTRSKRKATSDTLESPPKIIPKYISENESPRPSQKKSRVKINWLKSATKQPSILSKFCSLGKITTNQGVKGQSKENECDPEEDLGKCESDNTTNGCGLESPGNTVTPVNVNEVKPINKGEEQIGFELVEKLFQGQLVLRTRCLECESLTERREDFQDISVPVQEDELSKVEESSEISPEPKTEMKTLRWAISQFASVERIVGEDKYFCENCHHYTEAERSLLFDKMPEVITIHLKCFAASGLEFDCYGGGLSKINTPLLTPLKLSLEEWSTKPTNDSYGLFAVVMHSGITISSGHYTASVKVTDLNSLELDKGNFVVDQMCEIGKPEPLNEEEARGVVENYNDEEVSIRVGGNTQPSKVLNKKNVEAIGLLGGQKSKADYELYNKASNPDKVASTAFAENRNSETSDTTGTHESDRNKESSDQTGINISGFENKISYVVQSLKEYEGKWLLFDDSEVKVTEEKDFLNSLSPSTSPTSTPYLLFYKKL

CC(C)(C)C(=O)OCC(=O)C1CCC2C3CCC4=CC(=O)CCC4(C)C3CCC12C (stereo not drawn)
inactive: Potency [1] | Potency [2] | activity, negative = inhibition ([3]; parasite line A) 6.25% | activity, negative = inhibition ([3]; parasite line B) 11.2% | Potency [4] | Potency [5] | Potency [6] | Potency [7] | Potency [8] | Potency [9] | Potency [10] | Potency [11] | Potency [12] | Potency [13] | Potency [14] | Potency [15] | Potency [16] | Potency [17] | Potency [18] | Potency [19] | Potency [20] | Potency [21] | Potency [22] | Potency [23] | Potency [24] | Potency [25] | Potency [26] | Potency [27] | Potency [28] | Potency [29] | Potency [30] | Potency [31] | Potency [32] | Potency [33] | Potency [34] | Potency [35] | Potency [36] | Potency [37] | Potency [38] | Potency [39] | Potency [40] | Potency [41] | Potency [42] | Potency [43] | Potency [44] | Potency [45] | Potency [46] | Potency [47] | Potency [48] | Potency [49] | Potency [50] | Potency [51] | Potency [52] | Potency [53] | Potency [54] | Potency [55] | Potency [56] | Potency [57] | Potency [58] | Potency [59] | Potency [60] | Potency [61] | Potency [62]
